Experimental data reported in PubChem BioAssay AID493231 (Broad Institute, 2011).
Results with a measured potency or affinity are listed apart.

molecular target: Acyl-homoserine lactone acylase PvdQ (Pseudomonas aeruginosa (strain ATCC 15692 / DSM 22644 / CIP 104116 / JCM 14847 / LMG 12228 / 1C / PRS 101 / PAO1)) (UniProt Q9I194); test: PvdQ acylase enzyme activity blockers – biochemical, fluorescence, plate reader and imaging, cherry-picks, dose response (AID 493231); settings: purified PvdQ acylase, fluorogenic substrate; series mostly up to 10 µM; activity change, negative = inhibition: at the top concentration;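 also: 0% = neutral control wells and -100% = reference inhibitor wells; more negative values mean stronger inhibition of the acylase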
Sequence (Q9I194 whole entry, looked up): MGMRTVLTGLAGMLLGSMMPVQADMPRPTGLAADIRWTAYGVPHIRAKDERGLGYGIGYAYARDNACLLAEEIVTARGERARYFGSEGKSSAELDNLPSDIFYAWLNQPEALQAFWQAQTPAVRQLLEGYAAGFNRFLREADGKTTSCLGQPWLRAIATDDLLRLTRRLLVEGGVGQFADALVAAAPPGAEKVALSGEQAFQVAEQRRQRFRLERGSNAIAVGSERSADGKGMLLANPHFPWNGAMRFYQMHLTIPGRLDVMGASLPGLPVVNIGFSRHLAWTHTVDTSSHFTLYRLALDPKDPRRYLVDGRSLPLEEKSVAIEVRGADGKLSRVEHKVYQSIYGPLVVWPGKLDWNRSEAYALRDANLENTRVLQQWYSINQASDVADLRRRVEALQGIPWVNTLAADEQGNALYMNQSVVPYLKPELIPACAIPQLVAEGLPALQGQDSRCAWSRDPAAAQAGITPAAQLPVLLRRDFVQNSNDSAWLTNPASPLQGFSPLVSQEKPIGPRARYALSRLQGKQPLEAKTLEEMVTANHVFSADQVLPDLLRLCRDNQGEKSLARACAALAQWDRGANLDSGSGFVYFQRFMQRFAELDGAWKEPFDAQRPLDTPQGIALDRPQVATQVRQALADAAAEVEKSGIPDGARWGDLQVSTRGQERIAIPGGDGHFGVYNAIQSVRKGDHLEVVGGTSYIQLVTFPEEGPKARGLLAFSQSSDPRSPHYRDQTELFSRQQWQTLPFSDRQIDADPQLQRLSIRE

Activity change, negative = inhibition, inactive:
Cc1ccc(Nc2nc(-c3sc(C)nc3C)cs2)cc1 17.1 unspecified, COc1ccc2cc(C)c3nnc(SCC(=O)Nc4cc(OC)c(OC)cc4C(=O)O)n3c2c1 12.9 unspecified, COc1ccc(-c2nn(-c3ccccc3)cc2/C=C2/SC(=S)N(CCC(=O)O)C2=O)cc1 -8.74 unspecified, CCOC(=O)c1ccc(N2CCN(c3ccccc3F)CC2)c(NC(=O)Nc2cccc(OC)c2)c1 -5.01 unspecified, CN1CCN(C(=O)c2cccn(Cc3ccc(C(F)(F)F)cc3)c2=O)CC1 8 unspecified, O=C(CSc1n[nH]c(=O)n1Cc1ccco1)c1ccc2c(c1)OCCO2 12.8 unspecified, O=C(O)c1ccc(N=Nc2c(O)ccc3ncccc23)cc1 0.421 unspecified, Cc1cc(C(=O)OCC(=O)Nc2cc(C)on2)c2ccccc2n1 2.6 unspecified, COC(=O)c1cc(S(=O)(=O)Nc2cccc(S(N)(=O)=O)c2)oc1C 7.02 unspecified, Cc1onc(-c2ccccc2)c1C(=O)c1c[nH]c(C(=O)NCCCN2CCOCC2)c1 9.9 unspecified, O=C1CCCN=C(Nc2ccc(F)c(Cl)c2)S1 4.46 unspecified, Cc1cc(/C=C2\Cc3ccccc3C2=O)c(C)n1-c1ccccc1 2 unspecified, Clc1ccc2nc(-c3ccc4c(c3)OCO4)cn2c1 -8.24 unspecified, Cc1ccc(O)c(NC(=S)NC(=O)/C=C/c2ccco2)c1 9.83 unspecified, CCCSC1=C(C#N)C(c2ccc(OC)cc2)C2=C(CC(C)(C)CC2=O)N1 (configuration not stated) -5.15 unspecified, Cn1nnnc1SCC(=O)NCCCc1ccccc1 13.1 unspecified, COc1ccc(C(=O)N/N=C/c2ccc(OC)c(CN3CCCc4ccccc43)c2)cc1 4.56 unspecified
